About 79,000 compounds went through this panel and 15% of them were active in at least one assay; those are over-represented in the sample as a whole. Activity calls are given as the source filed them. Cut-off read from the data, not from the text of the source: active = growth inhibition above about 70%; inactive = the rest.

The first test in a line: NCI Yeast Anticancer Drug Screen. Data for the bub3 strain (AID 167). The conditions noted are these: S. cerevisiae bub3 mutant strain, at 50.0 µM, stronger effect = higher value. In short, it runs like this: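 Growth of a checkpoint-deficient yeast mutant is measured after compound exposure. Values represent inhibition relative to vehicle.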
Regarding `CCOC(=O)CC1CC(C)(C(=O)OCC)C(=O)CC1=O` (stereo not drawn), the growth inhibition was 7.5% (inactive).

Regarding `CN(C)CC(CN(C)C)C(=O)O`, the growth inhibition is -6.25% (inactive).

For the compound `COC(=O)[C@]1(C)CCCn2c(=O)n(-c3ccccc3)c(=O)n21`, the growth inhibition is 13.8% (inactive).

`COc1ccc(-n2[nH]c3c(cnc4ccccc43)c2=O)cc1`: the growth inhibition was -22.8% (inactive).

Consider `CN(C)c1cc(N(C)C)c2cc(C#N)ccc2n1`, for which the growth inhibition was 0.9% (inactive).

As for `N#CC(C#N)c1ccc(C(C#N)C#N)cc1`, the growth inhibition was -12.3% (inactive).

As for `Cc1n[n+](Cc2ccccc2)c2sc(N)nn12`, the growth inhibition was 26.9% (inactive).

In the case of `N#CC(c1cccs1)C1CCCCC1` (stereo not drawn), the growth inhibition is 2.65% (inactive).

As for `N=c1nc2n(cc1F)[C@@H]1O[C@H](CO)[C@@H](O)[C@@H]1O2`, the growth inhibition was 12.6% (inactive).

Regarding `O=C(CCC1CCCCC1)OC1CCCC1`, the growth inhibition is -2.3% (inactive).

On to `Cc1ccc(S(=O)(=O)OCC(C)C(c2ccccc2)c2ccccc2)cc1` (stereo not drawn), for which the growth inhibition is -3.3% (inactive).

For the compound `CC1(C)[C@H]2CC[C@@]1(C)C(=O)[C@H]2[N+](=O)[O-]`, the growth inhibition was -9.15% (inactive).

Consider `O=c1onc2c3ccccc3ncn12`, for which the growth inhibition was -8.6% (inactive).

Another test in a line: NCI Yeast Anticancer Drug Screen. Data for the mlh1 rad18 strain (AID 175). The conditions noted are these: S. cerevisiae mlh1 rad18 strain growth inhibition; at 50.0 µM; stronger effect = higher value. In short, it runs like this: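 Steps: expose repair-defective yeast to compound; measure growth; express inhibition against vehicle-treated controls.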
For `CCCNC=O`, the growth inhibition was -5% (inactive).

On to `CN(C)c1ccc(/C=C(\C#N)c2ccccc2Br)cc1`, for which the growth inhibition was 3.95% (inactive).

In the case of `CN(C)CCNc1ncnc2nc(-c3ccc4ccccc4c3)[nH]c12`, the growth inhibition was -18.6% (inactive).

Consider `CCCCCCC(=O)CC(SCCS)c1ccc(Cl)c(Cl)c1` (stereo not drawn), for which the growth inhibition was 6.3% (inactive).

In the case of `COC1=C(c2ccccc2)P(=O)(Cc2ccccc2)C2CCCC12` (stereo not drawn), the growth inhibition is -17.3% (inactive).

For the compound `CNCC1OC(OC)C2OC(C)(C)OC12` (stereo not drawn), the growth inhibition was 5.05% (inactive).

Regarding `CCCCCCCC/C=C/CCCCCCCC(=O)NN(C)C`, the growth inhibition is -11.3% (inactive).

As to `COCC1OC(n2cc(C)c(=O)n(C)c2=O)CC1OC` (stereo not drawn), the growth inhibition is 8% (inactive).

Regarding `CCCCCCCCCCCCCCCCCC1=NCC(C)O1` (stereo not drawn), the growth inhibition was -10.1% (inactive).

With `CC(=O)c1cccc(NC(=O)Oc2ccc(C(=O)OCc3ccccc3)cc2)c1`, the growth inhibition is 92.9% (active).

Turning to `CCOCCOC(=O)CCCCCCCCC(=O)OCCOCC`, the growth inhibition is 25.9% (inactive).

Regarding `Cc1ccccc1NC(=O)CC(=O)N1N=C(N(CCC#N)c2ccccc2Cl)CC1c1ccccc1` (stereo not drawn), the growth inhibition was -8.3% (inactive).

For the compound `CS/C(=C\c1ccc(C(=O)c2ccc(C)cc2)n1C)S(C)=O` (stereo not drawn), the growth inhibition was 35.5% (inactive).

As for `COC(=O)c1oc([N+](=O)[O-])c(-c2ccccc2)c1-c1ccccc1`, the growth inhibition is 24.1% (inactive).

On to `CCN(CC)c1ccc2c(c1)Cc1ccccc1-2`, for which the growth inhibition was -5.65% (inactive).

As to `C=C(C)C(O)C(O)C(=C)C` (stereo not drawn), the growth inhibition is -4% (inactive).

In the case of `CNc1ccn(C2OC(CO)C(O)C2O)c(=O)n1` (stereo not drawn), the growth inhibition was 8.25% (inactive).

Regarding `COC(=O)C(/C(=N/N)C(=O)Nc1cc(Cl)ccc1Cl)c1nc2ccc([N+](=O)[O-])cc2[nH]c1=O` (stereo not drawn), the growth inhibition was 15.6% (inactive).

On to `Nc1nc(N)nc(COc2ccccc2Cl)n1`, for which the growth inhibition is 13.2% (inactive).

For `Cc1ccc(S(=O)(=O)N2CN3CN(C2)CN(S(=O)(=O)c2ccc(C)cc2)C3)cc1`, the growth inhibition is -4.2% (inactive).

Turning to `CC(C)(C)C1CCC(=NO)CC1` (stereo not drawn), the growth inhibition is 23.8% (inactive).

With `COc1cccc(NC(=O)CC(=O)N/N=C/c2ccc(N(CCC#N)CCC#N)c(I)c2)c1`, the growth inhibition is 28.7% (inactive).

Turning to `c1ccc2c(c1)ccc1c3ccccc3ncc21`, the growth inhibition is 23.1% (inactive).

For the compound `c1ccc(-c2cc(-c3ccncc3)cc(-c3ccncc3)n2)cc1`, the growth inhibition was -85.2% (inactive).

On to `O=C1C=CC(=O)N1n1c(-c2ccccc2)n[nH]c1=O`, for which the growth inhibition was -53.6% (inactive).

Take `O=C1OCC2CC1C(=O)O2` (stereo not drawn): the growth inhibition is 6.65% (inactive).

`CN1C(=O)C(O)(c2c3c(c(C4(O)C(=O)N(C)c5ccccc54)c4c2OCO4)OCO3)c2ccccc21` (stereo not drawn): the growth inhibition is 8.95% (inactive).

`CCOC(=O)CC1CC(C)(C(=O)OCC)C(=O)CC1=O` (stereo not drawn): the growth inhibition is 0% (inactive).

Consider `CN(C)CC(CN(C)C)C(=O)O`, for which the growth inhibition was -15.7% (inactive).

For the compound `COC(=O)[C@]1(C)CCCn2c(=O)n(-c3ccccc3)c(=O)n21`, the growth inhibition is -21.6% (inactive).

`COc1ccc(-n2[nH]c3c(cnc4ccccc43)c2=O)cc1`: the growth inhibition is 2% (inactive).

`CN(C)c1cc(N(C)C)c2cc(C#N)ccc2n1`: the growth inhibition was 5.75% (inactive).

Turning to `N#CC(C#N)c1ccc(C(C#N)C#N)cc1`, the growth inhibition is -1.55% (inactive).

As to `Cc1n[n+](Cc2ccccc2)c2sc(N)nn12`, the growth inhibition is -26.1% (inactive).

For `N#CC(c1cccs1)C1CCCCC1` (stereo not drawn), the growth inhibition is -1.3% (inactive).

Turning to `N=c1nc2n(cc1F)[C@@H]1O[C@H](CO)[C@@H](O)[C@@H]1O2`, the growth inhibition is -12.2% (inactive).

On to `O=C(CCC1CCCCC1)OC1CCCC1`, for which the growth inhibition is 24.3% (inactive).

With `Cc1ccc(S(=O)(=O)OCC(C)C(c2ccccc2)c2ccccc2)cc1` (stereo not drawn), the growth inhibition was 0.2% (inactive).

In the case of `CC1(C)[C@H]2CC[C@@]1(C)C(=O)[C@H]2[N+](=O)[O-]`, the growth inhibition was 8.75% (inactive).

In the case of `O=c1onc2c3ccccc3ncn12`, the growth inhibition was 0.65% (inactive).

For the origin of these results see PubChem BioAssay (NCI).
